High-throughput results (PubChem BioAssay)
Most compounds without a hit are left out; they make up all but 3.1% or so of the library.
D3 antag: qHTS of D3 Dopamine Receptor Antagonist: qHTS; max response, negative = inhibition, %; AID 652054, 2013; D3R cells, DiscoveRx beta-arrestin luminescence, antagonist mode; active compounds read low; hit rate 2.5% among 360,000; D(3) dopamine receptor (Homo sapiens), P35462; in the data active means max response below about -50%; inconclusive means no clear call, values can overlap the other calls; further: on the % scale 0 is the no-effect control and ±100 the full control effect
Target sequence (P35462 whole entry, looked up): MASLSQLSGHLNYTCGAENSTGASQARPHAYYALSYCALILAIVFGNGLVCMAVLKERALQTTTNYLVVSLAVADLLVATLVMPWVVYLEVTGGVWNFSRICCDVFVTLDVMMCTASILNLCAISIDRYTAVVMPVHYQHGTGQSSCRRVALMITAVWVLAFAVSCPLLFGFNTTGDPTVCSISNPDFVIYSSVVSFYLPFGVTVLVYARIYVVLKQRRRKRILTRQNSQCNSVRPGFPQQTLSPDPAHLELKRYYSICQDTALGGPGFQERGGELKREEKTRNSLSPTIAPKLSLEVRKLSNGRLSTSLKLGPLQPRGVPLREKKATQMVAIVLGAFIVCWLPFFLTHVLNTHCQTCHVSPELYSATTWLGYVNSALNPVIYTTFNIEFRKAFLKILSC
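Cells expressing the human receptor were seeded at 1500 cells/well, incubated overnight at 37 degrees C in 5% CO2, then exposed to library compounds with dopamine controls for 90 minutes at 37 degrees C before luminescent detection.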
uPA generation: qHTS for Inhibitors of Cell Surface uPA Generation; AID 540303, 2011; Potency, µM (titrated, usually from 38.3 µM), without a hit: top-dose activity change, negative = inhibition, most hits filed as inhibitors; hit rate 0.31% among 330,000; cell surface uPA generation assay, qHTS; active means well fitted inhibition curve with a large enough effect; inconclusive means small, poorly fitted or top-dose-only effect; inactive means no such curve, though single readings can be large or run the other way; tested in mouse RAW 264.7 cells; further: potency means the concentration at half of the fitted maximal effect; on the % scale 0 is the no-effect control and ±100 the full control effect; nearly all actives have a fitted effect of over 55% in size
RGS4 inhibitor: Inhibitors of Regulator of G Protein Signaling (RGS) 4: qHTS. Regulator of G-protein signaling 4 (Homo sapiens), P49798. Transcreener GDP fluorescence polarization, RGS4-accelerated GTP hydrolysis. hit rate 0.039% among 390,000. Potency, µM (series often up to 114 µM), inactives show top-dose activity change, negative = inhibition, hits mostly inhibitors; active means well fitted inhibition curve with a large enough effect; inconclusive means small, poorly fitted or top-dose-only effect; inactive means no such curve, though single readings can be large or run the other way; further: potency means the concentration at half of the fitted maximal effect; on the % scale 0 is the no-effect control and ±100 the full control effect; nearly all actives have a fitted effect of over 75% in size
Target sequence (P49798 whole entry, looked up): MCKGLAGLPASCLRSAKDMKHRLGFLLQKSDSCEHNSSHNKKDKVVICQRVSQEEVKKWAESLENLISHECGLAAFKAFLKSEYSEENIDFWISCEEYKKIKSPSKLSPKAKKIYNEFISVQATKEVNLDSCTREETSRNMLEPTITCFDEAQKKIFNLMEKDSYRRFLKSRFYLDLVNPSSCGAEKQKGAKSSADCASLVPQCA
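MLSMR compounds (23 nl, pin-transferred) preincubated 10 min at room temperature with a 500nM (2x) first reagent, then RGS4 at 900nM (2x) plus Transcreener GDP mix added; fluorescence polarization (620/688 nm) read before and after 90 min at 30 °C.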
D3 ag: qHTS of D3 Dopamine Receptor Agonist: qHTS; D(3) dopamine receptor (Homo sapiens), P35462; D3R DiscoveRx beta-arrestin cells, luminescence, 90 min; max activation, %; hit rate 0.58% among 410,000; AID 652048, 2013; in the data active means max activation above about 30%; further: 0% is about no effect
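Agonist mode: compounds and dopamine controls were applied to plated cells for 90 min at 37 degrees C after an overnight attachment at 1500 cells/well. Luminescent read-out followed 30 - 60 minutes at room temperature with DiscoveRx detection reagent.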
The depositor's hits bear a star; ? = inconclusive; . = not tested or not shown; [ ] = another dose, or the depositor's remark.

SMILES | D3 antag | uPA generation | RGS4 inhibitor | D3 ag
CCn1c(=O)c2c(nc3n2CCN3c2ccc(OC)cc2)n(C)c1=O | . | . | -1% | -9
OCCC1CN(Cc2cc3c(cc2Cl)OCO3)CCN1Cc1ccccc1 (configuration not stated) | -53* | 2% | 0% | -24
COc1cc(/C=N/NC(=O)c2cc(-c3cccn3C)n[nH]2)cc(OC)c1OC | 35 | . | -52% | -5
CCOc1ccccc1NC(=O)C1CCC(CNS(=O)(=O)c2ccc3c(c2)CCCC(=O)N3)CC1 (configuration not stated) | . | . | -5% | 7
O=C(N/N=C/c1ccc(OC(F)F)cc1OC(F)F)c1ccc(Br)cc1 | -88* | 6% | 10% | -13
COc1ccccc1N1CCN(CC(O)COc2ccc3c(c2)OCO3)CC1 (configuration not stated) | -103* | 5% | -4%[11.4 µM] | -14
CCCCCn1c(-c2ccc(OC)c(OC)c2)nc2ccccc21 | . | . | -17% | 6
CN(C)c1ccc(C2C3=C(CCCC3=O)OC3=C2C(=O)CCC3)cc1 | -55* | 6% | 21% | 0
CC1=C/C(=C(/c2ccc(O)c(C)c2)c2ccccc2S(=O)(=O)O)C=CC1=O | -56* | -29% | 0% | -19
CCCCN1C(=O)C(=O)c2cc(Cl)ccc21 | -120* | ? | ? | -11
CCCOc1ccc(OC(=O)c2sc3ncn(Cc4cccc(F)c4)c(=O)c3c2C)cc1 | . | . | 7% | 5
O=C(Nc1ccccc1F)c1nc(S(=O)(=O)Cc2ccccc2F)ncc1Cl | . | . | ? | 0
O=C(NNC(=S)Nc1ccccc1)NNC(=S)Nc1ccccc1 | -70* | 2% | -18% | -4
CCOC(=O)Cn1cc(/C=C/[N+](=O)[O-])c2ccccc21 | -15 | 10µM* | ? | 0
Cc1ccc(N(C)C(=O)Cn2cnc3onc(-c4ccc(F)cc4)c3c2=O)cc1C | . | . | 19% | -4
COc1ccc(-n2nc(C(=O)Nc3cccc(C)n3)c3c4ccccc4n(C)c3c2=O)cc1 | . | . | 6% | 2
Cc1c(C(=O)NC(C)CN2CCCCC2)oc2ccccc12 (configuration not stated) | -77* | . | -20% | -54
CC(=O)Oc1ccc(C(=O)[C@H]2[C@H]3C(=O)N(c4ccccc4)C(=O)[C@H]3[C@@H]3C=CC=NN32)cc1 | -25 | 7% | -45% | -7
O=C(CC(=O)Nc1ccccc1[N+](=O)[O-])Nc1ccccc1[N+](=O)[O-] | -64* | -1% | 2% | -10
O=[N+]([O-])c1cccc(N/N=C/c2cc([N+](=O)[O-])ccc2O)c1 | ? | 6% | -24% | -4
CC(N=Cc1cc([N+](=O)[O-])ccc1O)c1ccccc1 (configuration not stated) | -52* | -4% | 19% | -4
CNC(=S)Nc1ccc(N2CCN(c3ccc(C(F)(F)F)cn3)CC2)nc1 | -52* | 2% | 0% | -23
CCn1c(=O)c(C(=O)NCCN2CCCCC2)c(O)c2ccccc21 | -93* | -13% | -3% | -12
CCCCNC(=O)c1nn(-c2ccc(CC)cc2)nc1CO | . | . | 11% | 6
COc1ccccc1-c1nnc(C2CCN(S(=O)(=O)c3ccc(CC(C)C)cc3)CC2)o1 | . | . | 5% | 6
SMILES | D3 antag | uPA generation | RGS4 inhibitor | D3 ag
CC(=O)OCCCNc1cc(SCc2ccco2)c2nonc2c1[N+](=O)[O-] | -6 | -10% | ? | 6
O=C(Nc1ccc(F)cc1)c1ccc2c(c1)NC(=O)c1ccccc1S2 | . | . | -23% | 5
Cc1ccccc1CSc1cn(CC(=O)N2CCCC2)c2ccccc12 | . | . | -12% | -14
CCc1ccc(C2CC(=O)NC(NC(=O)c3ccc(C(C)(C)C)cc3)=N2)cc1 (configuration not stated) | . | . | -10% | 2
Cc1cccc(-c2nc3c4ccccc4n(CC(=O)Nc4cccc(F)c4)c(=O)n3n2)c1 | . | . | 0% | -6
CCc1ccc(NC(=O)Cn2nnc(-c3ccccc3N)n2)cc1 | . | . | 0% | 80*
Cc1cc(N(C)N)nc(NC(=O)NS(=O)(=O)c2ccccc2Cl)n1 | 10 | 0% | -3% | 5
COc1ccccc1CNC(=O)c1ccc(CN2CC(=O)N3CCCCC3C2=O)cc1 (configuration not stated) | . | . | -7% | -4
COc1ccc(N(C)C(=O)CCC(=O)Nc2ccc3nc(N4CCOCC4)cc(C)c3c2)c(OC)c1 | -6 | . | 21% | 35*
Cc1ccccc1NC(=S)NC1CCN(Cc2ccccc2)CC1 | -50* | 4% | -2% | -29
COc1ccccc1CNC(=O)CCn1nc(C)c2c(C)n(-c3ccccc3)nc2c1=O | . | . | -2% | -10
COc1cccc(CNC(=O)Cn2nc(N3CCN(c4ccccc4OC)CC3)ccc2=O)c1 | . | . | -13% | -20
Cc1ccccc1C(=O)Nc1cccc(C(=O)N/N=C/c2cc(Cl)cc([N+](=O)[O-])c2O)c1 | -52* | ? | -20% | -11
COc1cc(-c2nc(CCNC(=O)c3ccco3)cs2)cc(OC)c1OC | 8 | 4% | 22% | 8
O=C(CCC(=O)N1CCOc2ccc(Cl)cc21)NCCCN1CCC(Cc2ccccc2)CC1 | -71* | ? | -5% | -14
Cc1cc(N2CCC(C)CC2)nc2ccc(NC(=O)CCC(=O)N3CCN(c4ccccc4F)CC3)cc12 | . | . | 6% | 3
CC1(C)CC(=O)C(N=Nc2cccc([N+](=O)[O-])c2)=C(O)C1 | -67* | -2% | 3% | -18
COc1ccc(/C=C/C(=O)Nc2nc(-c3cccs3)ns2)cc1OC | . | . | -13% | 36*
Cc1nnc(SCC(=O)c2cc(C)n(-c3c(C)n(C)n(-c4ccccc4)c3=O)c2C)s1 | 15 | 2% | -16% | 4
O=C(Nc1cccc(C(=O)OCc2cc(=O)n3c4c(sc3n2)CCCC4)c1)c1cccc(F)c1 | . | . | -10% | 0
COC(=O)c1ccc(NC(=O)Cn2ccn3nc(-c4ccc(OC)cc4)cc3c2=O)cc1 | . | . | -1% | -9
CCN(CC)CC(C)(C)C(=O)/C=C/c1ccc(/C=C/C(=O)C(C)(C)CN(CC)CC)cc1 | -64* | -6% | -34% | -14
CCC(CC)C(=O)Nc1ccc2nc(SCC(=O)N3CCOCC3)sc2c1 | . | . | 10% | 11
O=C(CCN1CCc2ccccc2C1)Nc1ccc(F)cc1 | -66* | 0% | 17% | -4
Cc1ccc2nc(SCc3nc4cc(Cl)ccc4c(=O)[nH]3)[nH]c2c1 | -21 | -12% | -25% | 2
CCOC(=O)c1oc2ccc(CNC3CCCCC3)c(Cl)c2c1C | -86* | -15% | 26% | -36
COc1ccc(CNC(=O)C2CCC(=O)N(CCCN3CCCC3=O)C2)c(OC)c1 (configuration not stated) | 19 | 0% | -5%[56.9 µM] | 33*
